Results taken from PubChem BioAssay AID1159580 (chemical genetic matrix, 2015).
Hit rate of the full screen: of about 5,500 compounds, about 2,000 (36%) were called active. Not shown: some 18% with an inconclusive outcome. No stated cut-off is given here; in the data, active means normalized growth mostly below about 0.91 (no sharp cut-off); inconclusive means no clear call, values can overlap the other calls; inactive means mostly above about 0.92. The list shows a part of the results.

Assay: chemical genetic growth profiling, strain panel (AID 1159580);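 further: tested at 20 µM; growth read once vehicle control cultures reached saturation at 30 °C; 1 = growth at the plate median or of vehicle wells; lower values mean less growth of the strain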
Details: S. cerevisiae deletion strains, growth OD

Measured: normalized growth

CC1CCN(CC[C@H]2CCCN2S(=O)(=O)c2cccc(O)c2)CC1
inactive: locus YAL040C, strain CLN3, active compounds read low 0.99 | locus YCL061C, strain MRC1 (second series), active compounds read low 1 | locus YDR363W, strain ESC2, active compounds read low 0.986 | locus YER002W, strain NOP16, active compounds read low 0.989 | locus YGR078C, strain PAC10, active compounds read low 1.02 | locus YMR263W, strain SAP30, active compounds read low 1 | locus YMR307W, strain GAS1, active compounds read low 1.03 | locus YNL128W, strain TEP1, active compounds read low 1.01 | locus YNL175C, strain NOP13, active compounds read low 1.01 | locus YNL197C, strain WHI3, active compounds read low 1.01 | locus YNL224C, strain SQS1, active compounds read low 1 | locus YNL322C, strain KRE1, active compounds read low 0.984 | locus YOR083W, strain WHI5 (second series), active compounds read low 1.03
